Assay results from ChEMBL document CHEMBL3988442, “University of Dundee, Small-Polar-MMV Screening Library” (2021).
The campaign covered roughly 69,000 compounds. About 30 (0.04%) showed an effect of 50% or more. The sample holds strong results, similar compounds and a random draw of the others, so the mix is not that of the screen.

These compounds were tested against T1, Histidine--tRNA ligase (Trypanosoma cruzi (strain CL Brener)) (UniProt Q4DA54) (assay: Trypanosoma cruzi histidyl tRNA synthetase (Tc-HisRS)). Details: 30 µM.
T1 sequence (whole entry): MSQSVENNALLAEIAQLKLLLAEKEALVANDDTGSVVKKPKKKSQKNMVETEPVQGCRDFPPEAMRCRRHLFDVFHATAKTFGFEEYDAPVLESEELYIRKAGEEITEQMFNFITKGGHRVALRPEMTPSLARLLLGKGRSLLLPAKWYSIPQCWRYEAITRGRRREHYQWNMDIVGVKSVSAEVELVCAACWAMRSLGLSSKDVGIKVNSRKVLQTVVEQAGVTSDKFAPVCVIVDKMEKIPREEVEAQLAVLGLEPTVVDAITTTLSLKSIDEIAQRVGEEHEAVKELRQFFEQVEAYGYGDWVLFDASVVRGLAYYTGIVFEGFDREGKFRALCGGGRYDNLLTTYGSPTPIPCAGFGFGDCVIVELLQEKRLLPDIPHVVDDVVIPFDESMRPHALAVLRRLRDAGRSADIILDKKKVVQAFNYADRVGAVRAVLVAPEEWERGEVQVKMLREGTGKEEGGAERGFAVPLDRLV
Format: functional
Parameters: scale not given: direction of the effect not stated beside the values
Work on CCOc1cccc(C2CC(=O)NCc3nc(N4CCCC4)sc32)c1 (stereo not drawn) yielded a Percent Effect of 9.84%.
Compound O=C(c1ccnnc1)N1CC[C@H]2C[C@H](c3ccncn3)O[C@@H]2C1 has a Percent Effect of 7.44%.
CSc1ncccc1C(=O)N1C[C@H]2CC[C@@H]1CN(c1ncccn1)C2 gave a Percent Effect of 1.67%.
In the case of CCCOCC1CCN(C(=O)Cn2cccc(OC)c2=O)C1 (stereo not drawn), the Percent Effect is reported as 10.3%.
For CC(=O)N1CCN(c2ccc3ccc(C(=O)NC4CCCC4)cn23)CC1, the Percent Effect was 59.4%.
For CC(C)N1CCN(c2ccc3ccc(C(=O)NC4CCCC4)cn23)CC1, the Percent Effect was 60.2%.
For CN1C(Cn2cccn2)C[C@@H]2CN(Cc3cnn(C)c3)CC[C@@H]21 (stereo partly drawn), the Percent Effect was 7%.
In the case of O=C(N1CCOCC1)[C@@]12CCO[C@@H]1CCN(CC1CCCC1)C2, the Percent Effect is reported as 0%.
Compound CC(C)C(=O)N1CC[C@@H]2CN(Cc3ccncc3)S(=O)(=O)[C@@H]2CC1 has a Percent Effect of 1.07%.
NC(=O)c1ccc(OCC(=O)N2CCCC2c2ccc[nH]2)cc1 (stereo not drawn) showed a Percent Effect of 9.13%.
With CC(C)=CCN1C(=O)[C@H]2CC[C@@H]1CN(c1ncccc1C(N)=O)C2 the Percent Effect was -2.41%.
With CNc1nc2c(s1)C(c1ccccc1Cl)CC(=O)N2 (stereo not drawn) the Percent Effect was 17.4%.
Compound Cc1csc(CN2CC[C@H]3C[C@H](c4nnc(C)[nH]4)O[C@@H]3C2)n1 has a Percent Effect of -2.48%.
O=C(NC1CC1)c1ccc2ccc(N3CCN(CC4CC4)CC3)n2c1 showed a Percent Effect of 45.1%.
In the case of CS(=O)(=O)NC[C@]12COC[C@H]1CN(C(=O)C1CCSCC1)C2, the Percent Effect is reported as -6.35%.
Work on Cc1nc(CO[C@H]2CN(C(=O)c3cccnc3)[C@@H]3COC[C@H]23)cs1 yielded a Percent Effect of -1.03%.
Cc1ncccc1NC(=O)[C@@H]1CCO[C@@H]2CCN(c3ccccc3)C[C@@H]21 gave a Percent Effect of 7.26%.
Cn1cc(C(=O)N[C@H]2CN(S(C)(=O)=O)[C@@H]3CCCO[C@H]23)cn1 was tested, and the Percent Effect was 4.9%.
In the case of CN(C)C(=O)COC[C@H]1CC[C@@H]2[C@@H](CCN2Cc2ccco2)O1, the Percent Effect is reported as 7.04%.
Compound Cn1cc(NC(=O)NCc2ccoc2)ccc1=O has a Percent Effect of 72.7%.
COCCNC(=O)c1ccc2ccc(N(C)CC3CC3)n2c1 was tested, and the Percent Effect was 26.4%.
In the case of COc1ccc(C)cc1CN1CCC(c2cc3ncccc3cn2)CC1, the Percent Effect is reported as 66.2%.
CN(C)CCO[C@H]1CN(C(=O)c2ccc(C#N)cc2)[C@@H]2COC[C@H]12 showed a Percent Effect of 15.7%.
For CCCn1cc(NC(=O)c2ccc(S(=O)(=O)CC)cc2)ccc1=O, the Percent Effect was 35%.
In the case of Cn1cc(NC(=O)N2CCC2c2ccccc2)ccc1=O (stereo not drawn), the Percent Effect is reported as 22.6%.
Cc1ccc(N2CC[C@H]3O[C@H](C(=O)N4CCCCO4)CC[C@H]32)nn1 was tested, and the Percent Effect was -1.11%.
O=C(NC1CC1)N1C[C@H]2CN(Cc3cccc(F)c3)C(=O)[C@H]2C1 showed a Percent Effect of 5.88%.
Compound Cn1cc(CN2CC[C@H]3OCC[C@@H](C(=O)Nc4cnccn4)[C@@H]3C2)cn1 has a Percent Effect of -1.22%.
Compound CC(C)=CCN1CCN(Cc2nc3ccccc3[nH]2)[C@H]2CS(=O)(=O)C[C@H]21 has a Percent Effect of 4.35%.
Work on O=C1N(CC2CC2)CCC12CCN(c1ncccn1)CC2 yielded a Percent Effect of 4.51%.
Cc1cc(=O)n(C)cc1NC(=O)Cc1cc(F)ccc1F was tested, and the Percent Effect was 57.9%.
COCCNC(=O)c1ccc2ccc(N3CCN(CC4CC4)CC3)n2c1 gave a Percent Effect of 38.8%.
Cn1cc(NC(=O)N2CCCC2c2ccccn2)ccc1=O (stereo not drawn) showed a Percent Effect of 69.3%.
With CN(C)CCNC(=O)c1ccc2ccc(N(C)CC3CC3)n2c1 the Percent Effect was -9.13%.
CCCn1cc(NC(=O)c2ccncc2)ccc1=O showed a Percent Effect of 38.3%.
Work on COCCN(C)C(=O)Cn1cccc(OC)c1=O yielded a Percent Effect of 3.31%.
For O=C([C@H]1C[C@@H]2CCN(c3cccc(F)c3)C[C@H]2O1)N1CCCC1, the Percent Effect was 0.952%.
For O=S1(=O)CCN(Cc2cccnc2)[C@H]2CCN(c3ncccn3)CC[C@H]21, the Percent Effect was 6.95%.
For CCN(CC)c1ccc2ccc(C(=O)NC3CC3)cn12, the Percent Effect was 36.8%.
Compound O=C(c1ccccn1)N1C[C@@H]2CC[C@H](C1)N(C(=O)CCc1cccs1)C2 has a Percent Effect of 5.02%.
O=C1CC[C@H]2[C@H](CCN2C(=O)C2CCCO2)N1Cc1ccncc1 (stereo partly drawn) was tested, and the Percent Effect was -3.83%.
For CNC(=O)[C@H]1C[C@@H]2CN(S(=O)(=O)c3cccc(C)c3)C[C@@H]2N1C, the Percent Effect was 5.88%.
With COc1ccc(CN2C[C@H]3CC[C@](O)(c4ccc(C)cn4)[C@H]3C2)c(F)c1 the Percent Effect was -0.54%.
O=C(c1ccsc1)N1C[C@@H]2CCN(c3cccnc3)C[C@@H]2C1 gave a Percent Effect of -1.97%.
For COc1ccc(OC)c(C2CC(=O)Nc3nc(N4CCOCC4)sc32)c1 (stereo not drawn), the Percent Effect was 75.8%.
COCCNC(=O)[C@@]12CCO[C@@H]1CCN(Cc1scnc1C)C2 gave a Percent Effect of 4.3%.
With CS(=O)(=O)N1C[C@H]2C[C@H](C(=O)N3CCOCC3)[C@@H](C1)O2 the Percent Effect was 4.85%.
For O=C(N1CCCC1)N1CC[C@H]2[C@H]1CCN2c1ncccn1, the Percent Effect was 6.8%.
Compound O=C1C[C@H]2[C@@H](CCN2C(=O)Cc2cccs2)N1Cc1cccnc1 has a Percent Effect of 0.752%.
Work on O=C1[C@H]2CN(c3cnccn3)C[C@H]2CN1CC1CC1 yielded a Percent Effect of 7.22%.
CC(=O)N1CCO[C@@H]2CN(C(=O)c3ccc4ccccc4c3)CC[C@@H]2C1 showed a Percent Effect of -5.75%.
CNc1nc2c(s1)C(c1cccc(Cl)c1Cl)CC(=O)N2 (stereo not drawn) showed a Percent Effect of 34.8%.
CCc1cc(N[C@H]2CC[C@@H](N)CC2)n2nc(C)c(C)c2n1 was tested, and the Percent Effect was 1.34%.
O=C(OCc1ccccc1)N1CC[C@H]2CC(CO)O[C@@H]2C1 (stereo partly drawn) gave a Percent Effect of -3.09%.
Work on CN(C)C(=O)[C@@H]1CCO[C@@H]2CCN(Cc3ccccc3)C[C@@H]21 yielded a Percent Effect of 5.88%.
With COCCN1C[C@@H]2CN(C(=O)[C@H]3CCCO3)C[C@@H]2C1=O the Percent Effect was 0%.
CN(C)C(=O)COC[C@]12COC[C@H]1CN(Cc1ccccc1)C2 was tested, and the Percent Effect was 4.67%.
O=C(C1CCC1)N1CC[C@@H]2CN(Cc3cccnc3)S(=O)(=O)[C@@H]2CC1 gave a Percent Effect of 11.6%.
CNc1nc2c(s1)C(c1cccc(F)c1F)CC(=O)N2 (stereo not drawn) was tested, and the Percent Effect was 3.26%.
Cc1cc(=O)n(C)cc1NC(=O)Cc1ccc(C(F)(F)F)cc1 gave a Percent Effect of 14.2%.
In the case of CNC1CCN(C2CCN(c3ccc(-c4ccco4)cc3)CC2)CC1, the Percent Effect is reported as 35.3%.
Work on COc1cccn(CC(=O)N2CCCC3(CCCCC3)C2)c1=O yielded a Percent Effect of 76.2%.
COc1cccc(C2CC(=O)Nc3nc(N)sc32)c1OC (stereo not drawn) showed a Percent Effect of 70.7%.
CC(C)N1[C@H](Cn2cncn2)C[C@@H]2CN(Cc3ccsc3)CC[C@@H]21 gave a Percent Effect of 0%.
Work on CCCn1cc(NC(=O)c2ccc(S(C)(=O)=O)cc2)ccc1=O yielded a Percent Effect of 56.7%.
COc1cc(N2CC[C@H]3O[C@@H](C(=O)NC4CCCC4)CC[C@H]32)ncn1 was tested, and the Percent Effect was 0%.
In the case of CCOC(=O)[C@]12CCCN(Cc3nccs3)C[C@H]1CN(S(C)(=O)=O)C2, the Percent Effect is reported as 6.45%.
With COc1cccc(-c2ncc(CN3CC[C@H]4CC[C@@H](C3)N4)s2)c1 the Percent Effect was 7.88%.
